The structures appear in SMILES notation. Hit rate of the full screen: of about 67,000 compounds, about 300 (0.45%) showed an effect of 50% or more. Shown is part of a subset that was picked to be rich in strong results.

The target in this assay is Polyketide synthase Pks13 (Mycobacterium tuberculosis (strain ATCC 25618 / H37Rv)) (UniProt I6X8D2). Description: Mycobacterium tuberculosis Polyketide synthase 13 Thioesterase (PKS13). Format: functional. Also noted: scale not given: in the data most compounds retested in dose-response had high values. To be noted: 30 µM.
Sequence of Polyketide synthase Pks13 (Mycobacterium tuberculosis (strain ATCC 25618 / H37Rv)) (I6X8D2 whole entry): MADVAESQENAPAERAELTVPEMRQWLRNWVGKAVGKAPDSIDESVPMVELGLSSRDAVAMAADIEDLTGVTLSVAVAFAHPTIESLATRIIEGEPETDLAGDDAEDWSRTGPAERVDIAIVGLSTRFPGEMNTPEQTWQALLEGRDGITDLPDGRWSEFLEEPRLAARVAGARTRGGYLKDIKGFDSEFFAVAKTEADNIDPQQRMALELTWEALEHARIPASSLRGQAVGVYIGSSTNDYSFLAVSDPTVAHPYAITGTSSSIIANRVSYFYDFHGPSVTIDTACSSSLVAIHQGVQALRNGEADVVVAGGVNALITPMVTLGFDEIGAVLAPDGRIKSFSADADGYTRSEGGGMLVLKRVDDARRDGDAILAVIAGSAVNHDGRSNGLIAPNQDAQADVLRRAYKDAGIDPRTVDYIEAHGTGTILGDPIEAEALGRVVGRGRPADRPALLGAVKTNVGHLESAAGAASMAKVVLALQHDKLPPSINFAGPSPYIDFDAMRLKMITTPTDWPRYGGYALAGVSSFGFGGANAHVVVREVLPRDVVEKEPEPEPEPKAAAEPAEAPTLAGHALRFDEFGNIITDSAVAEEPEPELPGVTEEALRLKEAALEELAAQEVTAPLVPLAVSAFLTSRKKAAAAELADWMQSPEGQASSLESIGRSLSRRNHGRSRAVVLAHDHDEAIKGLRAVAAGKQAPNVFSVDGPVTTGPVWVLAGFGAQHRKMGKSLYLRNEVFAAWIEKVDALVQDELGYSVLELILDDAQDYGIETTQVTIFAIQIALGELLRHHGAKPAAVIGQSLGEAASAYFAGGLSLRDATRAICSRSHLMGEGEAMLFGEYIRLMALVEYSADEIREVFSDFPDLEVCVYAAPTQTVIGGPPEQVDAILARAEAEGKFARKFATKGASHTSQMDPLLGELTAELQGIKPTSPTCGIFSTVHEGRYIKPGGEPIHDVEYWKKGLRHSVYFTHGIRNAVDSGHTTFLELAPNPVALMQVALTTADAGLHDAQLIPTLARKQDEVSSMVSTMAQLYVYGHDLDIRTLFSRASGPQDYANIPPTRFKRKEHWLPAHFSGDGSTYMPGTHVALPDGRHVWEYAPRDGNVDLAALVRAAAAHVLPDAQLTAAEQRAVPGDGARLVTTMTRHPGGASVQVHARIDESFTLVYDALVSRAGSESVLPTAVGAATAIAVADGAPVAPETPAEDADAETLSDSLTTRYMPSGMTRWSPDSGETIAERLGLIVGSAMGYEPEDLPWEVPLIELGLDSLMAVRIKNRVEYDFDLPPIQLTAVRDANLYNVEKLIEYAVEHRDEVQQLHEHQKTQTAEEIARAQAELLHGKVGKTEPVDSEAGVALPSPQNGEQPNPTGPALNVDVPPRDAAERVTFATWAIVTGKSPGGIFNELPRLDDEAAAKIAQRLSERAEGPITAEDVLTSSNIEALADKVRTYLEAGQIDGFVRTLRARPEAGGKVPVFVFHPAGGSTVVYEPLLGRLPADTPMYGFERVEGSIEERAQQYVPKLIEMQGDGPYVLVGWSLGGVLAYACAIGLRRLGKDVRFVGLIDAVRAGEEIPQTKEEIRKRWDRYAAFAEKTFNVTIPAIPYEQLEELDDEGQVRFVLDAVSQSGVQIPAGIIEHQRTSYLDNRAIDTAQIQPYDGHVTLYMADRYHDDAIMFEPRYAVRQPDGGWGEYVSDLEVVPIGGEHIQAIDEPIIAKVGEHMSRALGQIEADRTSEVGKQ
Regarding `CC(C)NC(=O)N1CCCn2cnc(CN3CCCC3=O)c2C1`, the Percent Effect was -40.2%. As for `Cc1ccc2nc(-c3cnc(N)nc3)cc(C(=O)N(C)C)c2c1`, the Percent Effect is 1.85%.

For the molecule `O=C(N[C@@H]1CN(Cc2ccccc2)C[C@@H]2CCCO[C@@H]21)C1CC1`, the Percent Effect is -12.9%.

Turning to `CNS(=O)(=O)c1csc(C(=O)N(C)Cc2sccc2C)c1`, the Percent Effect came out at -17.6%. Turning to `CC(C)N1CCO[C@H]2CN(C(=O)c3ccncc3F)C[C@H]21`, the Percent Effect is -27%. As for `Cc1ccc(C(=O)N2CCN(c3ncnc4nc(N)ccc34)CC2)o1`, the figure is 65.6%. On to `CCC1(C)Cc2ccccc2-c2nc(NCCCO)nc(O)c21` (stereo not given), for which the Percent Effect is 37.9%. Turning to `CC(Nc1cnn(C)c(=O)c1Cl)c1ccc(F)cc1` (stereo not given), the Percent Effect was -8.28%. Consider `Cc1csc2ncc(-c3ccnc(N4CCC[C@@H]4CO)n3)c(=O)n12`, for which the Percent Effect is 27.3%. In the case of `Cc1ccc(C(=O)N2C[C@@H](OCC3CCOCC3)[C@H]3OCCC[C@H]32)o1`, the Percent Effect was -4.11%. Take `CN(C)CC(=O)N1Cc2nc(C(=O)NCc3ccncc3)oc2C1`: the Percent Effect stood at -7.86%.

On to `CNC(=O)[C@H]1C[C@@H]2CN(S(=O)(=O)c3ccc(OC)cc3)C[C@@H]2N1C`, for which the Percent Effect is -0.271%. With `CCC(C)NC(=O)c1ccc(-c2ccco2)[nH]c1=O` (stereo not given) the figure was 7.06%. As for `O=C1CNc2ncnc(N3CCN(Cc4ccccc4)CC3)c2N1`, the figure is -2.51%.

`O=C(c1cnc2c(cnn2C2CCCC2)c1)N1CCN(CCO)CC1`: the Percent Effect came to 90.8%. Regarding `CC(C)(C)C(=O)N1CCCN(c2ncnc3nc(N)ccc23)CC1`, the Percent Effect worked out at 18.3%.

For `COc1ccc(C2CCCN2C(=O)c2cc3c([nH]c2=O)CCC3)cc1` (stereo not given), the Percent Effect worked out at 57.9%. In the case of `Cc1ccc(C(=O)N2CC[C@H]3[C@@H]2CCC(=O)N3c2cccnc2)o1`, the Percent Effect was -561%.

Take `Cc1cc(C(=O)N2C[C@H]3CC[C@@H]2CN(C(=O)c2ccncc2)C3)cs1`: the Percent Effect was -6.64%. `COc1cccc(N2CCN(CC(O)c3ccc(C)cc3)CC2)c1` (stereo not given): the Percent Effect is -26.6%. Consider `CSCCCN1C[C@H]2CC[C@@H]1CN(Cc1[nH]cnc1C)C2`, for which the Percent Effect was -11.9%. As to `O=C(NC1CC1)[C@@H]1CCO[C@@H]2CCN(C3CCOCC3)C[C@H]21`, the Percent Effect is -9.37%. As for `CCc1cnc(N2CC[C@H]3[C@@H]2CCC(=O)N3c2ccccc2)nc1`, the Percent Effect was -13.3%. With `CNC(=O)c1cc2c(nc1NCC1CC1)CCN(c1ncccn1)CC2` the figure was 9.04%; with `CN(C)C[C@H]1OC[C@@H]2CCN(C(=O)NCc3cccc(F)c3)C[C@@H]21`, -18.3%; with `Cc1nccn1CC1CCCN1CCCc1nc(-c2cccs2)no1` (stereo not given), -4.96%.

Consider `O=C1C[C@H]2CC[C@@H](CN1)N2C1CCSCC1`, for which the Percent Effect was -1.94%. Consider `O=C(c1ccccc1)C1CCN(c2cncc(-n3cccn3)n2)CC1`, for which the Percent Effect came to 75.5%. Turning to `CN(C)[C@H]1C[C@@H](Cc2cc(CO)on2)C1(C)C`, the Percent Effect is -32.8%. `O=C(Cc1cccc(F)c1)N1CCc2ncnc(NC3CCC3)c2CC1`: the Percent Effect was -11.9%. As for `Cc1c(C(=O)NCCCC(N)=O)sc2ccc(F)cc12`, the Percent Effect was found to be 0.295%.

For `COc1cccc(-c2noc(-c3ccc(NCCCO)nc3)n2)c1OC`, the Percent Effect was found to be 40.8%. With `Cc1ncc(CN)c(-c2cn(C)c3ccccc23)n1` the figure was 140%; with `O=C(COCc1ccccc1Cl)N1CCN(c2ncccn2)CC1`, 0.958%. `Cc1cc(-c2cnc(NC3CCCCC3)nc2-c2ccco2)on1`: the Percent Effect is 15%. With `CCOc1ccc2nc(CN3CCOC(CN)C3)ccc2c1` (stereo not given) the figure was 70.3%; with `Cn1nc(C2CCCN(Cc3cccs3)C2)c2nccnc21` (stereo not given), 13%.

For `O=C1O[C@@H]2CN(C3CCOCC3)C[C@@H]2N1CCCc1ccc(F)cc1`, the Percent Effect is 1.75%. Consider `CN(C)c1nccc(-c2c[nH][nH]c2=O)n1`, for which the Percent Effect came out at 51.4%. Consider `O=C(O)[C@]12CCCN(Cc3ccncc3)[C@@H]1CCN(c1cnccn1)C2`, for which the Percent Effect is -7.13%.

In the case of `CN1CCN(C(=O)[C@@H]2CCO[C@@H]3CCN(c4ncccn4)C[C@@H]32)CC1`, the Percent Effect is -7.46%.

For `Cc1n[nH]c(C)c1CCC(=O)NCC1(O)CCN(c2ccccn2)C1` (stereo not given), the Percent Effect is 61.1%. As for `CN(C)c1nccc(-c2cnc(N(C)C)[nH]c2=O)n1`, the figure is 16.6%; as for `CC(C)c1cc(C(F)(F)F)n2nc(CCC(=O)O)nc2n1`, 5.23%; as for `Cc1cc2c(N)nc(=O)n(CC(=O)Nc3ccccc3)c2s1`, 61%. As for `O=C1[C@H]2CN(c3ncccn3)C[C@H]2CN1Cc1ccncc1`, the figure is -2.04%; as for `Cc1nc(CNC(=O)N2CCN(c3ccc(Cl)cn3)CC2)no1`, 7.54%. `Cc1noc(C)c1CN1C(=O)[C@H]2CC[C@@H]1CN(Cc1nccs1)C2`: the Percent Effect was -22.4%. With `Cc1noc(C)c1CN1C[C@@H]2CCCO[C@@H]2[C@H](Nc2ccccn2)C1` the figure was -22.7%.

Take `O=C(NCc1ccco1)[C@H]1C[C@H]2OCC[C@H]2N(C(=O)c2ccnnc2)C1`: the Percent Effect is -21.2%.

For `Cc1ccc(N2CC[C@H]3OCC[C@@]3(C(=O)NCC3CC3)C2)nn1`, the Percent Effect was -16.8%.

As for `CN1C[C@@H]2CN(C(=O)NCc3ccccc3)CCC[C@]2(C(=O)O)C1`, the Percent Effect was -22.8%. `CN(C)[C@@H]1CN(C(=O)Cc2cccs2)[C@@H]2CCCO[C@H]12`: the Percent Effect is -8.31%. As for `O=C1[C@@H]2CN(Cc3cc4ccccc4o3)C[C@]2(C(=O)O)CN1CC1CC1`, the Percent Effect is -17.7%.

`O=C(c1ccoc1)N1CC[C@@H]2O[C@@H](COCc3ccncc3)CC[C@@H]21`: the Percent Effect was -10.6%. With `Cc1cc(C)c2cc(CNCc3cccnc3)c3nn(C)c(=O)n3c2c1`, the Percent Effect is 112%. With `CO[C@@H]1CCN(Cc2cnn(C)c2)[C@@H]2CN(Cc3ccco3)C[C@@H]21` the figure was -33%; with `O=C(N[C@H]1CN(Cc2cccs2)[C@@H]2CCCO[C@H]12)c1cccnc1`, -28.5%. For `CS(=O)(=O)N1CCO[C@@H]2CN(Cc3ccncc3)C[C@@H]2C1`, the Percent Effect was determined as -14.9%.

With `O=C1[C@@H]2CCN(C3CCOCC3)C[C@@H]2OCCN1Cc1cccnc1`, the Percent Effect stood at -7.59%. With `Cc1cc(C)n(-c2cncc(NCCNS(C)(=O)=O)n2)n1` the figure was 59.2%; with `COC(=O)NCC(=O)NCC(C)(C)c1cccc(Br)c1`, -17.5%.

`O=C(c1ncccn1)N1C[C@H]2CCC[C@@]2(COCc2ccncc2)C1`: the Percent Effect is -14.6%. As for `CN1CCc2cc(C(=O)N(C)C)c(NCC3CC3)nc2CC1`, the Percent Effect was found to be -5.51%.

On to `O=C1OCCN1CC(=O)N1C[C@H]2CC[C@@H]1CN(C(=O)c1ccccn1)C2`, for which the Percent Effect stood at -14.6%. As for `O=C1CCCN1Cc1ncn2c1CN(C(=O)NC1CCCCC1)CCC2`, the figure is 29%; as for `Cc1ccc(NC(C)(C)c2nnnn2-c2ccc(Cl)cc2)c(C)c1`, 43.2%. As for `Nc1nccnc1CC1CCCN(Cc2c[nH]c3ccccc23)C1` (stereo not given), the Percent Effect worked out at 15.3%. As for `CCCn1c(N2CCCC(C)C2)nc2c(C)nn(C)c2c1=O` (stereo not given), the figure is 3.25%; as for `COc1cccc(-c2noc(-c3ccc(NCC4CC4)nc3)n2)c1OC`, 36.1%. As for `CCOc1cccc(CNc2cncc(-n3cccn3)n2)c1`, the figure is -63.1%; as for `CC1CCc2nc(O)c(C(=O)NCCCN3CCN(C)CC3)cc2C1` (stereo not given), 82.6%. As for `Cn1ccnc1CN1CCN(CC2CC2)[C@@H]2CS(=O)(=O)C[C@@H]21`, the Percent Effect is -9.98%.

On to `CC1=N[C@@]2(CC[C@@H]3CN(S(C)(=O)=O)C[C@@H]32)C(=O)N1CC(C)C`, for which the Percent Effect was determined as 75.9%. Take `O=C(CSc1nccc(-c2ccc3c(c2)OCO3)n1)N1CCOCC1`: the Percent Effect was 26.7%.

On to `CC(=O)N1CCCC1c1ccc(-c2c(C)noc2C)cn1` (stereo not given), for which the Percent Effect was -29.1%. On to `O=C(Nc1ccccc1)N1C[C@H]2C[C@H](C(=O)N3CCCC3)[C@@H](C1)O2`, for which the Percent Effect was -39.5%. As to `CN(Cc1ccncc1)C1CCC[C@@H]2CN(c3ncccn3)C[C@H]12` (stereo not given in full), the Percent Effect was -25.8%.

Consider `COC(=O)CNC(=O)c1nc(-c2ccccc2OC)c2cnccn12`, for which the Percent Effect came out at 118%. `CCc1[nH]c2c(CNc3cc(C)nc(NC)n3)cc(C)cc2c1C`: the Percent Effect was 5.91%.

For `Nc1nccnc1CC1CCCN(Cc2ccnc3ccccc23)C1` (stereo not given), the Percent Effect was determined as 126%. For `CCc1cccc(NS(=O)(=O)c2cc(C)c(C(=O)O)s2)c1`, the Percent Effect is 56.8%. `O=C1N(CC2CC2)CCC12CCN(c1ncccn1)CC2`: the Percent Effect is 2.59%. Take `Cc1ccc(CNC(=O)NCCCn2nc3ccccn3c2=O)s1`: the Percent Effect is 96.8%. Regarding `O=C(c1ccccc1)N1C[C@@H]2CC[C@H](C1)N(Cc1cc(F)ccc1Cl)C2`, the Percent Effect was 3.66%.

Consider `Cc1cc(C(=O)N2C[C@@H]3OCCN(CCN4CCCC4)[C@@H]3C2)c(C)o1`, for which the Percent Effect is -5.69%. As for `Fc1cnc(N2CC[C@@H](N3CCOCC3)[C@@H]2Cc2ccccc2)nc1`, the Percent Effect was -4.97%.

In the case of `O=C(c1ccc(O)cc1)N1C[C@@H]2OCCN(c3ncccn3)[C@@H]2C1`, the Percent Effect was -11.4%. For `Cc1cc(N2CCCC2c2cncc(N(C)C)n2)ncn1` (stereo not given), the Percent Effect was -0.232%.

Regarding `Cn1cnc(-c2nc(C(=O)NC3CC3)c3ccccn23)c1`, the Percent Effect came out at 113%. As for `CCCOc1ccccc1CCCNc1ncnc2oc(C)nc12`, the Percent Effect is 18%.

In the case of `Cc1nc(C)c(CNC(=O)N2CCN(c3ccc(Cl)cn3)CC2)s1`, the Percent Effect was 14.6%. As for `Cc1csc(CNc2cnc3c(c2)c(C)nn3C)n1`, the Percent Effect is 54.4%.

For the molecule `CC(C)(C)OCCN1CCCC1c1nc(Cc2ccc(F)cc2)no1` (stereo not given), the Percent Effect came out at 74.9%.

For `N#Cc1cccc(N2CCC3(CCC(=O)N(CCCO)C3)CC2)n1`, the Percent Effect was -0.0305%. With `Cc1cc(C)n(-c2cncc(NCCNC(=O)CC3CCCC3)n2)n1` the figure was -10.3%. As to `CC(=O)N1CC[C@H]2OCC[C@@H](C(=O)Nc3cccnc3C)[C@H]2C1`, the Percent Effect was 5.14%.

Turning to `COc1ccccc1N1CCC(CNCc2ccc(C#N)cc2)C1` (stereo not given), the Percent Effect is -12.2%. For `COCC(=O)N1CCC(c2cc(C(F)(F)F)n3ccnc3n2)CC1`, the Percent Effect was found to be 61.5%. Take `Cc1nc(CC(=O)NCCN2CCC(c3ccccc3C)C2)cs1` (stereo not given): the Percent Effect was 5.3%. Take `O=C(c1ccc(-n2ccnc2)cc1)N1CCCC1`: the Percent Effect is -36.5%. For the molecule `CC(C)c1noc(CN(CCC2CCCCC2)CC(N)=O)n1`, the Percent Effect was -4.56%. `Cn1nccc1CCC(=O)N1CCCC(c2cnccn2)C1` (stereo not given): the Percent Effect is 54.2%. Consider `O=C([C@H]1COC[C@H]2CN(C3CCOCC3)C[C@H]21)N1CCCO1`, for which the Percent Effect is -30.7%.

In the case of `COCCN1C[C@@H]2CN(Cc3ccoc3)CCC[C@]2(C(=O)O)C1`, the Percent Effect is -27.8%. In the case of `Cc1nc(CN2C[C@@H]3CN(C(=O)c4ccco4)C[C@@H]3C2=O)cs1`, the Percent Effect was determined as -4.47%. As for `COC[C@@]12CCO[C@@H]1CCN(C(=O)COc1ccccc1OC)C2`, the figure is -28.6%; as for `Cc1ccc(CN2CC[C@H]3OCC[C@@H](C(=O)N4CCCCO4)[C@@H]3C2)o1`, 16.9%; as for `CC(C)CN1C[C@H]2CCN(C(=O)NC3CCCC3)CC[C@H]2S1(=O)=O`, 6.92%.

With `CCCOC(C)Cn1ccc2[nH]c(=O)c(C#N)cc2c1=O` (stereo not given), the Percent Effect was 89.3%.

The values are drawn from ChEMBL document CHEMBL3988442, “University of Dundee, Small-Polar-MMV Screening Library” (2021).
